# This is a sample that favours compounds with a hit; in the whole collection about 10% have one here.
# GLS inh: glutaminase GLS (human) inhibition; O94925; GLS enzymatic activity, qHTS titration; Potency, µM (highest dose often 45.5 µM), without a hit: top-dose activity change, negative = inhibition, usual class: inhibitors; 410,000 tested, 0.21% active; AID 624170; note: % is set by controls: 0 for no effect and ±100 for the full control effect
#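 Glutamate formation by hKGA was monitored fluorometrically using coupled glutamate oxidase, HRP and Amplex Red. Substrate was added as 1 mM L-glutamine solution; incubation was 30 min at RT after an initial read.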
# G9a inh: blocks human histone lysine methyltransferase G9a. Q96KQ7. G9a H3K9 monomethylation, AlphaScreen, 2 h. Potency, µM (titrated, usually from 102 µM), without a hit: top-dose activity, negative = inhibition, hits mostly inhibitors. 350,000 tested, 8.8% active. AID 504332; note: % is set by controls: 0 for no effect and ±100 for the full control effect; nearly all actives have a fitted effect of over 75% in size
#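 AlphaScreen read-out: biotin-H3K9 peptide (500 nM) methylation by 20 nM enzyme with 20 uM SAM, 2 h at room temperature after 15 min compound preincubation; anti-monomethyl H3K9 antibody plus donor/acceptor beads, 10 min dark.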
# JMJD2A Tudor inh: blocks the human JMJD2A Tudor domain. Potency, µM (top dose mostly 114 µM), without a hit: at the highest dose activity change, negative = inhibition, usual class: inhibitors. AID 504339. O75164. AlphaScreen JMJD2A-Tudor / H3K4me3 peptide binding. 390,000 tested, 4.4% active; note: % is set by controls: 0 for no effect and ±100 for the full control effect; nearly all actives have a fitted effect of over 50% in size
# BAZ2B block: BAZ2B (human) inhibition. Potency, µM (doses to about 114 µM), for the others: top-dose activity change, negative = inhibition, usual class: inhibitors. AlphaScreen BAZ2B-H3K14Ac peptide displacement. 360,000 tested, 4.4% active. Q9UIF8. AID 504333; note: % is set by controls: 0 for no effect and ±100 for the full control effect; nearly all actives have a fitted effect of over 60% in size
#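 Inhibition is scored as reduced AlphaScreen emission. The BAZ2B/b-H3(5-23)K14Ac complex (50 nM each) in PBS pH 7.4, 0.01% Tween-20 meets compound (up to 110 uM) for 30 min at RT before bead addition.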
# HP1b chromo inh: inhibitors of HP1-beta chromodomain binding to methylated histone tails; P83916; AlphaScreen HP1-beta / biotin-H3K9me3 peptide binding; Potency, µM (series often up to 114 µM), for inactives: at the highest dose activity change, negative = inhibition, hits mostly inhibitors; 390,000 tested, 0.56% active; AID 540317; note: nearly all actives have a fitted effect of over 70% in size
#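 Compound inhibition of the preformed complex between 50 nM HP1-beta and 50 nM biotinylated H3K9me3 peptide was read by AlphaScreen. Buffer was PBS pH 7.4 with 0.01% Tween-20. Incubations ran 30 min at room temperature, with 10 ug/mL donor/acceptor beads.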
# L3MBTL1 inh: blocks human L3MBTL1 | AlphaScreen L3MBTL1–H3K9me1 peptide binding | AID 485360 | 230,000 tested, 0.66% active | Potency, µM (doses to about 57.1 µM), for inactives: top-dose activity, negative = inhibition, usual class: inhibitors; note: % is set by controls: 0 for no effect and ±100 for the full control effect; nearly all actives have a fitted effect of over 60% in size
# Target sequence (Q9Y468 whole entry, looked up): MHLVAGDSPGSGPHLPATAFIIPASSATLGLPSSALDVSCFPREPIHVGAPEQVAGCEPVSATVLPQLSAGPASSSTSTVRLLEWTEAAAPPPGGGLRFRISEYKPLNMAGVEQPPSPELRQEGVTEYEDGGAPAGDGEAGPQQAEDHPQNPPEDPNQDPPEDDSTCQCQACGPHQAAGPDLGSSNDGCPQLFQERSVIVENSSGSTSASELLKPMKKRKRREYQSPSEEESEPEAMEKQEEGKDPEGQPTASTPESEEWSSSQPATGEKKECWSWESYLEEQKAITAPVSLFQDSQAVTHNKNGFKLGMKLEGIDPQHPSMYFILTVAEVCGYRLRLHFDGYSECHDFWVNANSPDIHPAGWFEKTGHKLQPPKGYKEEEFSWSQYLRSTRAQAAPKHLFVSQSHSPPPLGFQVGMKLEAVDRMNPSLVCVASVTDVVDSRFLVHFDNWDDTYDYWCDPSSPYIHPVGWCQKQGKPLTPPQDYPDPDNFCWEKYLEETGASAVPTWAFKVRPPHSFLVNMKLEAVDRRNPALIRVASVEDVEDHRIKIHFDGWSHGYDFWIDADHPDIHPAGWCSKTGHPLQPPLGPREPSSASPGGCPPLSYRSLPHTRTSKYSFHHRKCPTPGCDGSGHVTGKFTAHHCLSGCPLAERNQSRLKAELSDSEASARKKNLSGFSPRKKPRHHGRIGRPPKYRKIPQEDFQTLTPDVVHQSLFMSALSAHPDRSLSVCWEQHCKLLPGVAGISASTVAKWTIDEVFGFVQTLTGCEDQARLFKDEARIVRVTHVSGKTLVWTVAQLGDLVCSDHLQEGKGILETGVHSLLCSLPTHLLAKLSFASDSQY
#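 Displacement of a biotinylated histone H3(1-15) peptide monomethylated at Lys9 (75 nM) from L3MBTL1 (50 nM) was measured by AlphaScreen after a 30 min room-temperature compound incubation; cefsulodin titration served as intraplate control.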
# * marks the source's active call; other numbers are inactive results; ? = inconclusive; · = no result given; [ ] = dose if it differs, or a comment. Calls come from the whole dose curve; as a rule, active = well fitted curve in the direction sought with a large enough effect; inconclusive = small, poorly fitted or top-dose-only effect, or another doubt; inactive = no such curve, though single readings can be large; an effect the other way counts as inactive or inconclusive. Potency is the fitted concentration of half-maximal effect.
SMILES,GLS inh,G9a inh,JMJD2A Tudor inh,BAZ2B block,HP1b chromo inh,L3MBTL1 inh
COc1ccc(/C=c2\sc3nc(-c4ccccc4OC)nn3c2=O)c(OC)c1,?,-6.4%[12.7 µM],89.1µM*,-18.1%,3.1%,4.0%
Cc1cc(NC(=O)CSc2nnc(Nc3ccccc3C)s2)no1,-20.4%,?,0.0%[11.4 µM],-20.3%,-14.8%,-6.4%
CCOC(=O)C(C)Sc1nc2c(c(=O)[nH]c(=O)n2C)n1Cc1ccc(Cl)cc1 (stereo unspecified),?,11.2µM*,-16.9%,-1.7%,-24.1%,4.9%
Cc1ccc2cc(CCNC(=O)c3ccco3)c(=O)[nH]c2c1C,-5.8%,79.4µM*,-10.6%,8.9%,47.9%,34.7%
CCOc1ccc(C(=O)N(Cc2cc(OC)c(OC)c(OC)c2)c2ccccn2)cc1,0.0%,-0.2%[59 µM],-6.6%,-12.3%,55.1%,·
COc1cc2c(cc1OC)C(COc1ccc(F)cc1)N(C(=O)c1cccc(F)c1)CC2 (stereo unspecified),4.6%,-35.0%[59 µM],?,-27.2%,0.9%,·
Cc1c(Cl)cnc(NC(=O)COC(=O)c2ccc([N+](=O)[O-])s2)c1Cl,-4.3%,25.1µM*,50.1µM*,44.7µM*,-19.0%,?
COc1ccc(N2C3=C(CC4=C2CCCC4=O)C(=O)CCC3)cc1,-15.8%,?,56.2µM*,-28.1%,-52.4%,-16.8%
N#C/C(=C\C=C\c1ccccc1)c1nc(-c2ccc3c(c2)OCO3)cs1,0.4%,120.7%[59 µM],20.5%,34.0%,95.4%,?
Cc1ccc(Nc2nnc(SCC(=O)Nc3ccc(S(=O)(=O)N4CCOCC4)cc3)s2)cc1,7.6%,?,-9.7%,5.1%,38.6%,·
CNc1ccc(Br)cc(C(=O)/C=C/c2cccc(Cl)c2Cl)c1=O,2.4%,28.2µM*,44.7µM*,?,-20.7%,?
NNC(=O)CNC(=O)Nc1n[nH]c(=S)s1,16.1%,·,·,·,·,·
Cc1ccccc1-c1noc(-c2ccc(NCc3ccco3)c([N+](=O)[O-])c2)n1,-3.8%,?,?,-4.2%,35.7%,·
CCCNC(=O)COCc1cc(-c2ccc(F)cc2)on1,-2.5%,-21.9%[59 µM],5.1%,4.5%,40.1%,·
COc1ccccc1CN(C)CC(=O)Nc1ccc(Cl)cc1C(F)(F)F,6.4%,8.91µM*,3.55µM*,50.1µM*,?,22.6%
Oc1ccc(-c2nc3ncccn3c2Nc2ccc3c(c2)OCO3)cc1,20.4%,?,?,50.1µM*,-24.4%,·
CC(C)c1ccc(NC2CCCN(C(=O)c3n[nH]c4c3CCC4)C2)cc1 (stereo unspecified),-20.7%,70.8µM*,-24.3%,-24.1%,4.3%,·
COc1cccc(/C=N/NC(=O)C(=O)NCc2ccco2)c1O,7.1%,2.3%,?,3.1%,27.1%,?
O=C(O)CC(NC(=S)NCc1ccccc1)C(=O)O (stereo unspecified),-1.7%,?,-2.1%,-16.1%,35.6%,·
COc1ccc(OC)c(CNC(=O)c2cc3ccc4cccnc4c3[nH]2)c1,1.5%,-50.4%[59 µM],?,-21.5%[57.1 µM],16.5%,·
Cc1csc(NC(=O)CSc2sc3c(O)cc(=O)[nH]c3c2C#N)n1,1.6%,50.1µM*,-31.4%,?,-27.2%,·
COCCn1c(C)cc(C(=O)CSc2nc(C)c(C)c(C)n2)c1C,0.2%,28.2µM*,?,?,-6.7%,·
Cc1ccccc1Nc1nnc(-c2ccc(C)c(S(=O)(=O)N3CCCCC3)c2)c2ccccc12,7.5%,-0.1%[59 µM],-30.1%,-16.4%,5.8%,·
COc1cc(OC)cc(C(=O)NCC(=O)N2CC=C(c3ccccc3)CC2)c1,1.8%,50.1µM*,-15.5%,-16.0%,17.3%,29.1%
CCN1CCN(c2cc(C)c3cc(NC(=O)CCC(=O)N4CCN(c5ccccc5)CC4)ccc3n2)CC1,47.6%,79.4µM*,?,-19.7%,-18.1%,·
SMILES,GLS inh,G9a inh,JMJD2A Tudor inh,BAZ2B block,HP1b chromo inh,L3MBTL1 inh
Cc1ccc(Nc2nc(-c3ccc(C)cc3)c(CC(=O)O)s2)cc1,-18.2%,35.5µM*,?,?,-23.2%,-7.2%
CCOc1ccc(C2c3c(ncn(-c4ccccc4)c3=N)Oc3ccc4ccccc4c32)cc1OCC (stereo unspecified),·,·,39.8µM*,·,·,·
O=C(Nc1ccc2nc(SCC(=O)N3CCOCC3)sc2c1)c1ccccc1Cl,7.5%,1.1%[59 µM],-9.6%,-14.5%,29.9%,·
Cn1c(=O)c2c(nc(SCc3cccnc3)n2Cc2ccccc2)n(C)c1=O,12.5%,?,35.5µM*,-8.3%,22.4%,12.6%
CCc1ccc(-n2nc(CO)c(C(=O)NCCc3ccccc3)n2)cc1,3.8%,12.0%[59 µM],-10.7%,4.4%,36.3%,·
CC1=C(C#N)C(=O)NC(=O)/C1=C/c1ccc(-c2ccc(S(N)(=O)=O)cc2)o1,14.8%,8.91µM*,70.8µM*,44.7µM*,?,?
O=C(C1CCCN(C2CC(=O)N(c3ccc(F)cc3)C2=O)C1)N1CCCC1 (stereo unspecified),-0.1%,44.7µM*,31.6µM*,-9.2%,28.3%,·
COc1ccc(C(=O)Nc2cccc(OC(=O)c3ccco3)c2)cc1,15.6%,50.1µM*,-13.8%,13.2%,-9.6%,·
O=C(Nc1nnc(C2CCCCC2)s1)C1CCN(C(=O)c2ccco2)CC1,·,·,-19.1%,·,24.8%,·
Cn1c(=S)[nH]c2cc(C(=O)N3CCN(Cc4cccs4)CC3)ccc2c1=O,·,·,-9.9%,·,57.1%,·
O=C(Nc1ccccc1Cl)c1ccc(F)c(S(=O)(=O)NCc2ccc(Cl)c(Cl)c2)c1,3.3%,3.2%[59 µM],-7.6%,10.0%,28.4%,·
Cc1ccc2nc(NC(=O)C3CCCN(S(=O)(=O)c4cccc5nsnc45)C3)sc2c1 (stereo unspecified),-0.4%,35.5µM*,?,-38.6%,-3.1%,-10.1%
O=C(Nc1nc2ccccc2c(=O)s1)c1ccco1,-0.5%,70.8µM*,-14.6%,-28.7%,19.5%,·
CC(C)[C@H](/C=C/C[Si](C)(C)C)[C@H](C)C(O)/C=C/CCCOC(=O)C(C)(C)C (stereo partly specified),·,·,-4.1%,·,36.8%,·
Oc1ccc(N2CCN(c3ccnc4cc(Cl)ccc34)CC2)cc1,15.7%,8.91µM*,56.2µM*,?,?,·
Cc1occc1C(=O)N1CCCC(Nc2ccc(C(C)C)cc2)C1 (stereo unspecified),2.5%,39.8µM*,?,?,-10.9%,·
O=C(O)c1cc(N/N=C/c2ccc(N3CCOCC3)cc2)ccc1Cl,17.8%,-137.8%[59 µM],-34.2%,?,52.4%,-24.9%
C[C@@H](O[C@H]1OCCN(Cc2n[nH]c(=O)[nH]2)[C@@H]1c1ccc(F)cc1)c1cc(C(F)(F)F)cc(C(F)(F)F)c1,-1.2%,·,·,·,·,·
CCCCn1c(-c2ccc(S(=O)(=O)N3CCOCC3)cc2)csc1=Nc1ccccc1,2.9%,5.62µM*,?,?,?,·
